The record followed here is PubChem BioAssay (NCI).

About 79,000 compounds went through this panel and 15% of them were active in at least one assay; those are over-represented in the sample as a whole. Values without a mark were called inactive. Activity calls are given as the source filed them. Rule as the data show it: active = growth inhibition above about 70%; inactive = the rest.

Assay [1] is described as follows: NCI Yeast Anticancer Drug Screen. Data for the rad50 strain (AID 155).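 Also: 0% = growth of vehicle-only cultures of the same strain.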 As to conditions: S. cerevisiae rad50 strain growth inhibition, hits give high values. In a few lines:
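Inhibition values express reduced yeast growth in compound-treated cultures relative to vehicle-treated controls.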

A short description of assay [2]: NCI Yeast Anticancer Drug Screen. Data for the mec2-1 strain (AID 157). The following applies: S. cerevisiae mec2-1 strain, hits give high values. In a few lines:
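Mutant yeast (mec2-1) grown with compound; growth inhibition relative to vehicle control reported.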

Assay [3] is described as follows: NCI Yeast Anticancer Drug Screen. Data for the sgs1 mgt1 strain (AID 161).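 Also: 0% = growth of cultures given vehicle only.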 The following applies: S. cerevisiae sgs1 mgt1 strain, hits give high values. In a few lines: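 Percent growth inhibition was derived by comparing compound-exposed mutant yeast with vehicle-exposed cultures. The strain carries alterations in DNA damage repair.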
Assay [4] in a line: NCI Yeast Anticancer Drug Screen. Data for the cln2 rad14 strain (AID 165).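 Also: 0% = growth equal to vehicle treated cultures.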 The following applies: S. cerevisiae cln2 rad14 strain, hits give high values. In a few lines: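 Readout is yeast growth inhibition versus vehicle-treated controls, using a strain with cln2 and rad14 alterations exposed to compound.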
Assay [5] in a line: NCI Yeast Anticancer Drug Screen. Data for the bub3 strain (AID 167). The following applies: S. cerevisiae bub3 mutant strain, hits give high values. In a few lines: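 Steps: expose the mutant yeast strain to compound; grow alongside vehicle-treated cultures; measure growth; express inhibition against the vehicle cultures.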
The nature of assay [6]: NCI Yeast Anticancer Drug Screen. Data for the mlh1 rad18 strain (AID 175). As to conditions: S. cerevisiae mlh1 rad18 strain growth inhibition, hits give high values. In a few lines:
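Genetically defined yeast (DNA repair-deficient) exposed to compounds; growth inhibition determined relative to vehicle.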

The mark [7] stands for this setting: at 5.0 µM (retest, dose inferred, filed as 0.5).
The mark [8] stands for this setting: at 50.0 µM (retest, dose inferred, filed as 5.0).

For `Oc1c(Br)cc(Br)cc1C=Nc1ccc(Br)cc1`, the growth inhibition in assay [1] (setting [7]) was 68%; in assay [1] (setting [8]) it was 98% (active); in assay [1] (at 50.0 µM) it was 80.8% (active); in assay [2] (setting [7]), 55%; in assay [2] (setting [8]), 99% (active); in assay [2] (at 50.0 µM), 91.5% (active). The growth inhibition in assay [3] (setting [7]) was 72% (active); in assay [3] (setting [8]) it was 98% (active); in assay [3] (at 50.0 µM), 89.6% (active); in assay [4] (setting [7]), 44%; in assay [4] (setting [8]), 99% (active); in assay [4] (at 50.0 µM), 89.2% (active). Further, the growth inhibition was 73% (active) in assay [5] (setting [7]); 99% (active) in assay [5] (setting [8]); 89% (active) in assay [5] (at 50.0 µM); 88% (active) in assay [6] (setting [7]); 98% (active) in assay [6] (setting [8]); 87.1% (active) in assay [6] (at 50.0 µM).
Take `CC(=O)OCc1ccc2c(c1)C(O)NC(=O)O2` (stereo not given): the growth inhibition in assay [1] (setting [7]) is 8%; in assay [1] (setting [8]), 45%; in assay [1] (at 50.0 µM), 36%; in assay [2] (setting [7]), 2%; in assay [2] (setting [8]) it was 13%; in assay [2] (at 50.0 µM), 21.9%. Besides, the growth inhibition in assay [3] (setting [7]) is 13%; in assay [3] (setting [8]), 69%; in assay [3] (at 50.0 µM), 51.8%; in assay [4] (setting [7]), -5%; in assay [4] (setting [8]), 18%; in assay [4] (at 50.0 µM), 16.2%. Further, the growth inhibition in assay [5] (setting [7]) was 0%; in assay [5] (setting [8]) it was -7%; in assay [5] (at 50.0 µM), -23.1%; in assay [6] (setting [7]) it was 43%; in assay [6] (setting [8]), 88% (active); in assay [6] (at 50.0 µM), 55.6%.
For `Cc1ccc(N2CC(O)CN(c3ccc(C)cc3)CC(O)C2)cc1` (stereo not given), the growth inhibition in assay [1] (setting [7]) is 0%; in assay [1] (setting [8]) it was 3%; in assay [1] (at 50.0 µM) it was 20.4%; in assay [2] (setting [7]), -7%; in assay [2] (setting [8]) it was -13%; in assay [2] (at 50.0 µM), 18.1%. Further, the growth inhibition is -29% in assay [3] (setting [7]); 1% in assay [3] (setting [8]); 24.9% in assay [3] (at 50.0 µM); 6% in assay [4] (setting [7]); -10% in assay [4] (setting [8]); 6.55% in assay [4] (at 50.0 µM). Besides, the growth inhibition was 3% in assay [5] (setting [7]); 1% in assay [5] (setting [8]); 15.3% in assay [5] (at 50.0 µM); 33% in assay [6] (setting [7]); 0% in assay [6] (setting [8]); 23.2% in assay [6] (at 50.0 µM).
On to `Cc1cc(Cl)c(O)c(-c2cc(-c3ccccc3O)c(C#N)c(N)n2)c1`, for which the growth inhibition was 4% in assay [1] (setting [7]); 75% (active) in assay [1] (setting [8]); 59.5% in assay [1] (at 50.0 µM); -22% in assay [2] (setting [7]); 80% (active) in assay [2] (setting [8]); 52.1% in assay [2] (at 50.0 µM). For the same molecule, the growth inhibition was -28% in assay [3] (setting [7]); 80% (active) in assay [3] (setting [8]); 67.7% in assay [3] (at 50.0 µM); -4% in assay [4] (setting [7]); 65% in assay [4] (setting [8]); 69.4% in assay [4] (at 50.0 µM). Moreover, the growth inhibition in assay [5] (setting [7]) is -59%; in assay [5] (setting [8]), 73% (active); in assay [5] (at 50.0 µM), 62.4%; in assay [6] (setting [7]), -23%; in assay [6] (setting [8]), 87% (active); in assay [6] (at 50.0 µM) it was 55%.
`CNC(=O)OCc1c(COC(=O)NC)c(-c2ccc(Cl)c(Cl)c2)n2c1Cc1ccccc1C2`: the growth inhibition is -18% in assay [1] (setting [7]); 97% (active) in assay [1] (setting [8]); 88.7% (active) in assay [1] (at 50.0 µM); -21% in assay [2] (setting [7]); 98% (active) in assay [2] (setting [8]); 92.2% (active) in assay [2] (at 50.0 µM). For the same molecule, the growth inhibition in assay [3] (setting [7]) is -6%; in assay [3] (setting [8]) it was 85% (active); in assay [3] (at 50.0 µM) it was 88.8% (active); in assay [4] (setting [7]) it was 8%; in assay [4] (setting [8]), 63%; in assay [4] (at 50.0 µM), 90.8% (active). In addition, the growth inhibition in assay [5] (setting [7]) was -23%; in assay [5] (setting [8]) it was 97% (active); in assay [5] (at 50.0 µM), 88.1% (active); in assay [6] (setting [7]), -11%; in assay [6] (setting [8]), 97% (active); in assay [6] (at 50.0 µM), 87% (active).
Regarding `COc1ccc2c(c1)CC[C@@H]1C2CC[C@]2(C)OC(=O)CCC12` (stereo not given in full), the growth inhibition in assay [1] (setting [7]) is -23%; in assay [1] (setting [8]), 98% (active); in assay [1] (at 50.0 µM), 73.1% (active); in assay [2] (setting [7]) it was -5%; in assay [2] (setting [8]), 89% (active); in assay [2] (at 50.0 µM), 66.8%. Further, the growth inhibition in assay [3] (setting [7]) was -15%; in assay [3] (setting [8]), 93% (active); in assay [3] (at 50.0 µM), 77.1% (active); in assay [4] (setting [7]), -4%; in assay [4] (setting [8]), 92% (active); in assay [4] (at 50.0 µM) it was 67.3%. In addition, the growth inhibition in assay [5] (setting [7]) was -31%; in assay [5] (setting [8]), 97% (active); in assay [5] (at 50.0 µM) it was 72.7% (active); in assay [6] (setting [7]) it was 12%; in assay [6] (setting [8]), 97% (active); in assay [6] (at 50.0 µM), 71.7% (active).
Turning to `Cc1ccc(SCc2nc3ccccc3c(C)[n+]2[O-])cc1`, the growth inhibition in assay [1] (setting [7]) was 2%; in assay [1] (setting [8]) it was 86% (active); in assay [1] (at 50.0 µM) it was 32.6%; in assay [2] (setting [7]), 4%; in assay [2] (setting [8]), 86% (active); in assay [2] (at 50.0 µM), 45.6%. For the same molecule, the growth inhibition in assay [3] (setting [7]) is -7%; in assay [3] (setting [8]), 87% (active); in assay [3] (at 50.0 µM) it was 55%; in assay [4] (setting [7]) it was 0%; in assay [4] (setting [8]) it was 53%; in assay [4] (at 50.0 µM), 38%. The growth inhibition in assay [5] (setting [7]) was -4%; in assay [5] (setting [8]), 76% (active); in assay [5] (at 50.0 µM), 55.9%; in assay [6] (setting [7]) it was -7%; in assay [6] (setting [8]), 91% (active); in assay [6] (at 50.0 µM) it was 56.7%.
On to `CCCNC(=O)N(CC(C)(C)C)S(=O)(=O)c1ccc(Cl)cc1`, for which the growth inhibition in assay [1] (setting [7]) was -4%; in assay [1] (setting [8]), -10%; in assay [1] (at 50.0 µM), 71.1% (active); in assay [2] (setting [7]) it was -2%; in assay [2] (setting [8]), -10%; in assay [2] (at 50.0 µM), 93.1% (active). Also, the growth inhibition in assay [3] (setting [7]) was -2%; in assay [3] (setting [8]), 0%; in assay [3] (at 50.0 µM) it was 68.3%; in assay [4] (setting [7]), -4%; in assay [4] (setting [8]), -17%; in assay [4] (at 50.0 µM), 86.8% (active). In addition, the growth inhibition in assay [5] (setting [7]) was 7%; in assay [5] (setting [8]) it was 27%; in assay [5] (at 50.0 µM), 99.5% (active); in assay [6] (setting [7]), -5%; in assay [6] (setting [8]), -97%; in assay [6] (at 50.0 µM) it was 36.2%.
As to `CCOC(=O)Sc1nc2ccccc2[nH]1`, the growth inhibition is 4% in assay [1] (setting [7]); 6% in assay [1] (setting [8]); 53.2% in assay [1] (at 50.0 µM); 2% in assay [2] (setting [7]); 3% in assay [2] (setting [8]); 25.2% in assay [2] (at 50.0 µM). Moreover, the growth inhibition was 4% in assay [3] (setting [7]); 0% in assay [3] (setting [8]); 62.1% in assay [3] (at 50.0 µM); 3% in assay [4] (setting [7]); 1% in assay [4] (setting [8]); 13.7% in assay [4] (at 50.0 µM). In addition, the growth inhibition in assay [5] (setting [7]) was 2%; in assay [5] (setting [8]) it was 2%; in assay [5] (at 50.0 µM), 7.45%; in assay [6] (setting [7]), 0%; in assay [6] (setting [8]) it was 7%; in assay [6] (at 50.0 µM), 29.4%.
As for `O=C(C[n+]1ccccc1)N=N/C(C(=O)Nc1c(Cl)c(O)c2ccccc2c1O)=C1/C(=O)Oc2cc(O)ccc2C1=O`, the growth inhibition is 15% in assay [1] (setting [7]); 98% (active) in assay [1] (setting [8]); 97.3% (active) in assay [1] (at 50.0 µM); 23% in assay [2] (setting [7]); 98% (active) in assay [2] (setting [8]); 95.8% (active) in assay [2] (at 50.0 µM). Moreover, the growth inhibition was 19% in assay [3] (setting [7]); 98% (active) in assay [3] (setting [8]); 93% (active) in assay [3] (at 50.0 µM); -15% in assay [4] (setting [7]); 96% (active) in assay [4] (setting [8]); 68.5% in assay [4] (at 50.0 µM). Further, the growth inhibition in assay [5] (setting [7]) was 24%; in assay [5] (setting [8]) it was 98% (active); in assay [5] (at 50.0 µM), 90.8% (active); in assay [6] (setting [7]) it was 27%; in assay [6] (setting [8]), 97% (active); in assay [6] (at 50.0 µM), 94.6% (active).
